Data from PubChem BioAssay AID488777 (Sanford-Burnham Center for Chemical Genomics, 2010).
Activity calls are given as the source filed them. How the calls were made is not given here.

Assay: assay artefact check, AlphaScreen readout interference – biochemical, artefact control for SUMOylation inhibitor project, SAR follow-up (AID 488777)
Conditions: purified counter-screen enzymes, TR-FRET, 60 min

SMILES | IC50
CCCCn1c(NC(C)=O)c(C#N)c2nc3ccccc3nc21 | > 100 µM (inactive)
COC(=O)C1=C(C(=O)OC)C2([C@@H](Cc3ccc(C)cc3)Nc3ccccc3)C=CC1O2 (some centres undefined) | > 100 µM (inactive)
CCCC1=NN(c2ccc(C(=O)O)cc2)C(=O)/C1=C/c1ccc(OCc2ccccc2)cc1 | 16.4 µM (active)
CCCCn1c(NC(=O)c2ccc(Cl)cc2)c(C#N)c2nc3ccccc3nc21 | 54.4 µM (active)
CCC[C@@H](Nc1ccccc1)C12C=CC(O1)C(C(=O)OC)=C2C(=O)OC (some centres undefined) | > 100 µM (inactive)
CCCCn1c(N)c(S(=O)(=O)c2ccc(C)cc2)c2nc3ccccc3nc21 | > 100 µM (inactive)
CCCC1=NN(c2ccc(C(=O)O)cc2)C(=O)/C1=C/c1ccc(O)cc1 | > 100 µM (inactive)
CCCCn1c(NC(=O)c2ccc(F)cc2)c(S(=O)(=O)c2ccc(C)cc2)c2nc3ccccc3nc21 | > 100 µM (inactive)
CCCCn1c(NC(=O)C2CCCCC2)c(C#N)c2nc3ccccc3nc21 | > 100 µM (inactive)
COC(=O)C1=C(C(=O)OC)C2(C(Cc3ccc(OC(F)(F)F)cc3)Nc3ccccc3)C=CC1O2 (centres undefined) | > 100 µM (inactive)
c1ccc(CC(Nc2ccccc2)c2ccco2)cc1 (centres undefined) | > 100 µM (inactive)
C=C[C@@H](Nc1ccccc1)C12C=CC(O1)C(C(=O)OC)=C2C(=O)OC (some centres undefined) | > 100 µM (inactive)
COC(=O)C1=C(C(=O)OC)C2(C(Cc3ccc(F)cc3)Nc3ccccc3)C=CC1O2 (centres undefined) | > 100 µM (inactive)
N#Cc1c(NC(=O)c2ccccc2Cl)n(Cc2ccccc2)c2nc3ccccc3nc12 | > 100 µM (inactive)
